The source of these data is PubChem BioAssay.

Each structure is given as a SMILES string. Values joined by “and” are separate entries in the source; they are usually repeats but may differ in a detail not shown here. Equal entries are not always repeated. Results filed as inconclusive are left out. Active and inactive are the calls of the source.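 How the source made its calls, unless noted: active means z-score of at least 1.8 in each of two replicates, scored against plate mean and spread of sample wells; inactive means the rest.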

The nature of assay [1]: P. berghei load reduction in hepatocytes – cell-based, HepG2, luciferase luminescence, HepG2 viability, primary screen (AID 624349; in the data active means parasite load remaining mostly below about 12%, no sharp cut-off; inactive means mostly above about 10%;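 further: 100% = mean of DMSO negative control wells on the same plate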). The note with it: P. berghei liver stage in HepG2, luciferase luminescence, concentration not given here; parasite load remaining: stronger effect = lower value; viability: measured here: HepG2 viability without parasites.
The nature of assay [2]: Wnt pathway potentiators raising nuclear beta-catenin – imaging, WNT3A-conditioned medium, mouse C2C12, NPC library, primary screen (AID 1117326; in the data active means nuclear beta-catenin stimulation mostly above about 4.2%, no sharp cut-off; inactive means mostly below about 10%). The note with it: stronger effect = higher value.
A short description of assay [3]: stimulators of insulin release from INS-1E, primary screen, cell-based, 5 mM glucose, NPC library (AID 1117329;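 active means compound raises insulin release from rat beta cells at 5 mM glucose, no numeric limit stated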). Particulars: rat INS-1E insulin secretion, at 10 µM, stronger effect = higher value.
Assay [4] is described as follows: growth inhibition of GSK3B-pretreated HCT116 cells – cell-based, CellTiter-Glo, 0.2 to 20 µM (AID 1117336;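 active means compounds lowering colon cancer cell viability after pretreatment blocking the GSK3B kinase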). Particulars: HCT116 viability after GSK3B inhibitor, at 20 µM, stronger effect = higher value.
Assay [5] in a line: inhibition of endothelial tube formation, primary screen, imaging, VEGF stimulated, CD31 staining, tube area, NPC library (AID 1117340;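 active means compound that reduces growth-factor-driven endothelial tube area in a mixed cell culture, no cutoff stated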). The note with it: VEGF-stimulated ADSC/ECFC co-culture, at 10 µM, stronger effect = higher value.
The nature of assay [6]: GLP1 release stimulators, primary, NCI-H716, NPC library (AID 1117341;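 active means compound raises GLP1 secretion from the human gut endocrine cells, with no numeric limit stated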). The note with it: NCI-H716 cells, at 10 µM, stronger effect = higher value.
Assay [7] is described as follows: HCT116 colon cancer cell growth inhibition, primary screen, CellTiter-Glo luminescence, NPC library (AID 1117342;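 active means compounds that lower survival of HCT116 colon cancer cells in the luminescence readout, no numeric limit stated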). The note with it: at 20 µM (top of the series). For orientation: In ATP-based viability assays light output follows the ATP content of the culture.
Assay [8] is described as follows: reduced SW480 viability measured with CellTiter-Glo, NPC library, primary (AID 1117343;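 active means compounds that lower viability of the colon cancer cells in the luminescence readout, with no numeric limit stated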). Particulars: CellTiter-Glo luminescence; at 20 µM (top of the series) unless noted.
Assay [9] is described as follows: NPC library primary testing for decreased DLD-1 cell viability via CellTiter-Glo (AID 1117346;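 active means compounds that lower survival of DLD-1 colon cancer cells in the luminescence readout, no cutoff given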). Particulars: DLD-1 viability, CellTiter-Glo luminescence; at 20 µM (top of the series).
For assay [10], the system named is Aerobactin synthetase IucA (Klebsiella pneumoniae). Put plainly: inhibition of K. pneumoniae IucA enzyme – biochemical, Tocris library, absorbance (AID 1345561; call rule not given here;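 further: 100% = enzyme without compound and 0% = no enzyme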). Particulars: purified IucA enzyme assay, absorbance (OD) read-out; stronger effect = lower value;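 tested at 8 µM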.
A short description of assay [11]: viability loss in pontine glioma line – cell-based, SU-DIPG-XVII, MIPE5.0, CellTiter-Glo, qHTS, dose response (AID 1347060; cut-off not given, nearly all actives have AC50 up to about 26 µM;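 further: cells exposed to compound for 48 hours before viability readout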). The note with it: CellTiter-Glo ATP luminescence.
A short description of assay [12]: viability loss in pontine glioma line – cell-based, SU-DIPG-XIII, MIPE4.0, CellTiter-Glo, qHTS, dose response (AID 1347061; cut-off not given, nearly all actives have AC50 up to about 37 µM;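 further: cells exposed to compound for 48 hours before readout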). Particulars: CellTiter-Glo ATP luminescence.
Assay [13] can be described thus: viability loss in pontine glioma line – cell-based, SU-DIPG-IV, MIPE4.0, CellTiter-Glo, qHTS, dose response (AID 1347063; cut-off not given, nearly all actives have AC50 up to about 30 µM;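 further: compound exposure lasted 48 hours before the viability readout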). The note with it: CellTiter-Glo ATP luminescence.
Assay [14] is described as follows: growth inhibition of DIPG cells – cell-based, MIPE5.0 library, qHTS (AID 1347068; cut-off not given, nearly all actives have IC50 up to about 30 µM). The note with it: SU-DIPG-XXV viability.
Assay [15] is described as follows: MELAS cybrid and Rieske KO viability enhancers – cell-based, MELAS cybrids, Rieske KO mouse fibroblasts, CellTiter-Glo, primary screen (AID 1508586;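 active means mean z-score across replicates of 1.96 or higher in either the MELAS or the Rieske mutant cell line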;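 further: z relative to plate mean and SD of compound and empty wells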). Particulars: low glucose.
A short description of assay [16]: galactose survival enhancers in mitochondrial complex I cybrids – cell-based, galactose medium, ATP luminescence, primary screen (AID 1645843).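 Further: positive z means more ATP and so rescue of galactose-driven cybrid death.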 Particulars: complex I mutant cybrid cells, 72 h, stronger effect = higher value.
Assay [17] is described as follows: EMT-state selective cytotoxicity in co-culture – imaging, PC-3E GFP, TEM4-18 mCherry, primary screen (AID 1345086;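 active means compounds killing one labelled cell type while sparing the other, by normalised counts and ratio limits, not self-fluorescent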;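 on all read-outs here: cells exposed to compound for 72 h before imaging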;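 on red/green cell ratio (normalised): normalised mesenchymal count divided by normalised epithelial count so high means epithelial killing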). The note with it: PC-3E GFP / TEM4-18 mCherry co-culture, imaging cell counts, at 1 µM; for red/green cell ratio (normalised): actives lie on both sides, counts scaled to control wells, 1 = unselective.
A short description of assay [18]: viability loss with induced miR-34 in A549 – imaging, A549 dox-inducible miR-34, nuclei and caspase counts, primary screen (AID 1347080;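 active means compounds whose cell count with miR-34 switched on is under 0.7 times the count with it off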). The note with it: A549 miR-34 inducible, Hoechst nuclei count, 48 h.
Assay [19] concerns the target NAD(+) hydrolase SARM1 (Homo sapiens) (UniProt Q6SZW1). Kind of assay: blocking NAD cleavage by SARM1 SAM-TIR – cell lysate, NAD-Glo luminescence (AID 1508614;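 active means compound whose remaining NAD level is above about 45 nM, limit read from the data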). Particulars: SAM-TIR HEK293T lysate NADase, at 1 µM, stronger effect = higher value.
[20] abbreviates: MELAS cybrid survival, CellTiter-Glo 48 h, stronger effect = higher value.
The mark [21] stands for this setting: Rieske KO mouse fibroblast survival, CellTiter-Glo 72 h.
The mark [22] stands for this setting: measured here: epithelial PC-3E GFP cell survival.
Where [23] appears, read: measured here: mesenchymal TEM4-18 mCherry cell survival.

Chain of NAD(+) hydrolase SARM1 (Homo sapiens) (Q6SZW1 whole entry, looked up): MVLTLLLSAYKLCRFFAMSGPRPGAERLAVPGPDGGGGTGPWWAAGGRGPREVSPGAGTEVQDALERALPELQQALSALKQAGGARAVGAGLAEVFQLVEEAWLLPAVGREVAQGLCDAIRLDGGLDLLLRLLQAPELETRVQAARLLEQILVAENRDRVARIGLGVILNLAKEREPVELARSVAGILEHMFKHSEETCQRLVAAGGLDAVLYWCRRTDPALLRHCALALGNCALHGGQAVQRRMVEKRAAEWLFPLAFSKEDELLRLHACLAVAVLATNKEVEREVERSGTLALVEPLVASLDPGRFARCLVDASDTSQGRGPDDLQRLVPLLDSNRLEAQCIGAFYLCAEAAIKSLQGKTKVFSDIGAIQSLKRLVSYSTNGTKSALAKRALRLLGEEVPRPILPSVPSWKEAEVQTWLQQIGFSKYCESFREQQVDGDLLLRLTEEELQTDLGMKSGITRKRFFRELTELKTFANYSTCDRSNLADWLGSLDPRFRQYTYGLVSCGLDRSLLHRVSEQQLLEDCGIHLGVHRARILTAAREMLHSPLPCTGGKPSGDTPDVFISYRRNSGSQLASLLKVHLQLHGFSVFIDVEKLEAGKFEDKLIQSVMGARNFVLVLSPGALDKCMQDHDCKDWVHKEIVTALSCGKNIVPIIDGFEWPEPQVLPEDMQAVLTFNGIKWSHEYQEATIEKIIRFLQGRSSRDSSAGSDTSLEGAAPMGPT

The viability is a read-out of living cells in per cent, often relative to untreated cells. By remaining activity is commonly meant what remains of the control signal, in per cent. The term AC50 denotes the midpoint of the concentration-response curve, whichever way the signal moves. In the case of `CC1=C(/C=C/C(C)=C/C=C/C(C)=C/C(=O)Nc2ccc(O)cc2)C(C)(C)CCC1`, in assay [1], the parasite load remaining is 39.4% (inactive). In addition, the viability in assay [1] came out at 108%. Further, the nuclear beta-catenin stimulation in assay [2] (at 10 µM) is 21.3% (inactive); in assay [2] (stimulation, at 2 µM), 39.9%. Further, the insulin secretion stimulation in assay [3] is 2.3% (inactive). In addition, in assay [4], the viability decrease is 98.8% (active). Besides, the tube area decrease in [5] is 110% (active). Moreover, in assay [6], the GLP1 secretion stimulation was 2.4% (inactive). In addition, the inhibition of viability in assay [7] was 90.4% (active). Further, the viability decrease (inhibition) in [8] was 118% (active); in assay [9], 94.3% (active). The remaining activity in assay [10] was 97.3% (inactive). For the same molecule, the AC50 was 20.9 µM (active) in assay [11], 34 µM (active) in assay [12] and 4.81 µM (active) in [13]. Also, the result in [14] was inactive. The z-score in [15] (setting [20]) was 0.416 (inactive); in assay [15] (setting [21]), 0.408; in assay [16], -0.95 (inactive) and -0.72 (inactive) and -2.12 (inactive).
Turning to `NC(=O)C1(N2CCCCC2)CCN(CCCC(=O)c2ccc(F)cc2)CC1`, the nuclear beta-catenin stimulation was -0.9% (inactive) in [2] (at 10 µM) and -2% in assay [2] (stimulation, at 2 µM). The insulin secretion stimulation in assay [3] was -0.5% (inactive). Also, the viability decrease in assay [4] is -17.7% (inactive). The tube area decrease in assay [5] is 11.1% (inactive). The GLP1 secretion stimulation in assay [6] is 2.8% (inactive). The inhibition of viability in assay [7] was 15.3% (inactive). For the same molecule, the values for the viability decrease (inhibition) in [8] and in assay [9] were 12.8% (inactive) and -5.9% (inactive), respectively. The red/green cell ratio (normalised) in assay [17] was 0.88 (inactive). For the same molecule, the normalised cell number in [17] (setting [22]) came to 1.16; in assay [17] (setting [23]) it was 1.02. For the same molecule, the fold change was 0.938 (inactive) in [18] (stronger effect = lower value, cell number ratio, induced over uninduced) and 0.733 in [18] (measured here: relative caspase fold change +Dox/-Dox). For the same molecule, the cell count is 8980 in [18] (measured here: total cells with miR-34 induction, stronger effect = lower value) and 9580 in assay [18] (measured here: total cells without miR-34 induction). In addition, in assay [19], the remaining NAD was 10 nM (inactive).
Take `C[N+](C)(C)CCCCCCCCCC[N+](C)(C)C`: in [1], the parasite load remaining was 84.1% (inactive) and 61.8% (inactive) and 73.4% (inactive). The viability in [1] was 80.8% and 105% and 148%. Moreover, the nuclear beta-catenin stimulation was -0.1% (inactive) in assay [2] (at 10 µM) and -0.9% in assay [2] (stimulation, at 2 µM). For the same molecule, the insulin secretion stimulation in assay [3] is 1.7% (inactive). Also, the viability decrease in [4] is 17.6% (inactive). The tube area decrease in assay [5] was -2.9% (inactive). Moreover, the GLP1 secretion stimulation in assay [6] is 0.7% (inactive). Moreover, the inhibition of viability in assay [7] is 2.9% (inactive). For the same molecule, the viability decrease (inhibition) in assay [8] is -8.7% (inactive); in assay [9], -0.3% (inactive). Besides, the red/green cell ratio (normalised) in [17] was 0.87 (inactive). Further, the normalised cell number in assay [17] (setting [22]) is 1.13; in assay [17] (setting [23]) it was 0.99. The z-score is -0.278 (inactive) and -0.415 (inactive) and 0.382 (inactive) in [15] (setting [20]); -0.149 and -1.14 and 0.433 in assay [15] (setting [21]); 0.27 (inactive) and 0.14 (inactive) in assay [16]. Besides, the remaining NAD in assay [19] is 10 nM (inactive).
